The whole screen tested about 69,000 compounds, of which about 8,600 (12%) showed an effect of 50% or more. This is one part of a sample in which strong results are shown more often than they occur.

For the assay, the system named is Plasmodium berghei. Briefly: Screen against P. berghei liver stage (PbLuc), transformed with Luciferase, at 10uM. Particulars: tested at 10 uM. In kind it is functional, HepG2.
With `CC[C@H]1NCCC[C@]12CCC(=O)N2Cc1ccncc1`, the INHIBITION is reported as 17.4%. For `CCN(C(=O)c1nc2c(s1)CCCN2S(C)(=O)=O)C(C)C` the value was 4.68%; for `CNC(=O)c1cccc(CN2CCN(C3=NCC(C)(C)S3)CC2)c1`, 28.7%. As for `CN(C)c1ncnc2c1CCN(CC1CCCC1)CC2`, the INHIBITION is recorded as 38.1%. In the case of `Cn1ccnc1N1CCN(C(=O)Cc2ccc(Cl)cc2)CC1`, the INHIBITION is -17.2%. With `CC(CNCc1ccc(Br)cc1)Oc1ccccn1` (stereo not drawn), the INHIBITION is listed as 13%.

As to `Cc1nc(CN2CCC(c3cc(N4CCCC4)ncn3)CC2)cs1`, the INHIBITION is on record as -37.9%. On to `Cn1ncnc1CNc1ccc2c(c1)N(C(=O)OC(C)(C)C)CCC2`, for which the INHIBITION stood at 52.4%. Take `Cc1cccc(C(=O)NCc2ccc(CS(N)(=O)=O)cc2)n1`: the INHIBITION came to -33.9%. As to `Cc1nn(CCC#N)c(C)c1CCC(=O)N(C)Cc1ccsc1`, the INHIBITION is recorded as 19.8%. For the compound `O=c1cc(N2CCOCC2)cnn1CCc1ccc(F)cc1`, the INHIBITION was determined as -0.529%. With `Cn1ccc2c(C(=O)NCCCN3CCOCC3)cccc21`, the INHIBITION amounted to 22.2%.

Take `CCN(CC)c1ccc(CNC(=O)C2(C)CCOCC2)cc1F`: the INHIBITION turned out to be -37.1%. As to `Cc1ccc(CC2COCCN(S(=O)(=O)c3ccccc3)C2)nc1` (stereo not drawn), the INHIBITION was determined as 1.62%.

As to `Cc1cc(C)n(-c2ccc(CNCc3ccc(OC(C)C)cc3)cn2)n1`, the INHIBITION was determined as 53.5%. On to `CCCNC(=O)c1cc2c(s1)CCN2C(=O)c1ccccc1`, for which the INHIBITION was determined as -27%. For `CC(C)c1cc(C(=O)N2CCc3nc(C4CCCN4)ncc3C2)cs1` (stereo not drawn) the value was 28%; for `Cc1nc2n(n1)CC(NCc1ccnc(-c3ccccc3)n1)CC2` (stereo not drawn), -15%; for `CNC(=O)c1cc(C2CCCNC2)n[nH]1` (stereo not drawn), 5.34%.

As to `COCc1nnc(C(=O)N2CC(N3CCCCC3)C2)o1`, the INHIBITION amounted to 10.6%. As for `COc1ccc(C)cc1NC(=O)c1coc(C)n1`, the INHIBITION is reported as 60.9%.

With `COCCn1cncc1-c1nc2c([nH]1)CC(C)(C)CNC2=O`, the INHIBITION was -27.6%. Turning to `CNC(=O)NC(=O)C(NCc1cccs1)c1ccccc1` (stereo not drawn), the INHIBITION is 64.7%. For `Cc1csc(C2(NC(=O)CCc3ccncc3)CCCC2)n1` the value was 20%; for `CCc1nc(CN(C)C2CCN(CCC(=O)N3CCCCC3)C2)no1` (stereo not drawn), 36.1%.

Take `Cc1nn(C)c(C)c1C1CCCN1C(=O)CCNS(C)(=O)=O` (stereo not drawn): the INHIBITION is -37.7%. On to `CC(=O)N1[C@H](CN(C)C)C[C@@H]2CN(C(=O)c3ccno3)CC[C@@H]21`, for which the INHIBITION came to 17.4%. `O=c1cc(Cn2ccnc2)nc2n1CCCN(Cc1ccco1)C2`: the INHIBITION stood at 8.85%. In the case of `CCN(Cc1cccc(F)c1)Cc1nc2c(cnn2C)c(=O)[nH]1`, the INHIBITION worked out at 3.73%. For `Cc1ccc(CNC(=O)CN(C)CC2CCN(CCO)CC2)s1` the value was 53.8%; for `Cc1cccc(C(=O)N2CCCCC2c2nc3cc(F)ccc3[nH]2)n1` (stereo not drawn), 39.1%.

`CC(c1nnc(-c2cccs2)o1)N1CCn2c(nnc2C2CC2)C1` (stereo not drawn): the INHIBITION was 51.5%. In the case of `Cc1cc(C)nc(N2CCC(CNC(=O)c3cnccn3)CC2)n1`, the INHIBITION is on record as -51.4%. Take `c1cn2c(n1)CN(Cc1ccsc1)CC(Cn1cncn1)C2` (stereo not drawn): the INHIBITION is listed as 49.7%. For `CN(c1ccc(CNC(=O)c2ccc(O)nc2)cc1)C1CCCCC1` the value was 67.8%; for `CC(C)C1CN(C(=O)c2cn3ccccc3n2)CCCN1CC1CC1` (stereo not drawn), 47.6%; for `CSC(C)(C)CNC(=O)NC(c1nnc2n1CCC2)C(C)C` (stereo not drawn), 21.5%. For `Cn1cc(C2CC(=O)NC23CCN(Cc2ccncc2)CC3)cn1` (stereo not drawn) the value was -16.2%; for `Cc1nn(C)cc1C1=NS(=O)(=O)N(C)C(C(=O)Nc2ccc(Br)cc2)=C1`, 82.4%; for `Cn1ccnc1COc1ccc(CN2CCC(C(N)=O)CC2)cc1`, -14.7%. Regarding `CN(C)S(=O)(=O)N1CCN(C(=O)OC(C)(C)C)CC12CCCCC2`, the INHIBITION was 27.5%. In the case of `CN(C)Cc1cc(=O)n2c(n1)CN(S(=O)(=O)C1CC1)CCC2`, the INHIBITION is 21.6%. For the compound `COc1nccnc1N1C[C@H]2CC[C@@H](C1)N(CC=C(C)C)C2=O`, the INHIBITION was found to be 6.83%. For the compound `Cn1c2ncccc2c(=O)n1CC(=O)NCCC1=CCCCC1`, the INHIBITION is given as 66.8%. For `Cc1cc(C)n(CC2CCCCN2C(=O)CCc2ccncc2)n1` (stereo not drawn) the value was 4.52%; for `Cc1nc(C2CCCN2C(=O)CCc2ccccc2)ncc1C(N)=O` (stereo not drawn), 18.3%; for `CCOCc1cnc2n1CCN(C(=O)Cc1cccs1)C2C` (stereo not drawn), 34.6%. For `O=C(CCCn1cncn1)NC1CCc2nccn2C1` (stereo not drawn), the INHIBITION is on record as 62.1%. Turning to `Cc1cc(C(=O)N2C[C@@H]3CCCO[C@@H]3[C@H](N3CCOCC3)C2)c(C)[nH]1`, the INHIBITION is 4.02%. Consider `COC(=O)c1ccc(OC)c(Cn2cc(Br)cn2)c1`, for which the INHIBITION is on record as 20.6%. As to `COCC1CN(CC2CC2)Cc2nn(C)cc21` (stereo not drawn), the INHIBITION was 55.7%. Take `CCn1nc(C)cc1C(=O)N1C[C@@H]2C[C@@H](c3nc(C)cs3)O[C@@H]2C1`: the INHIBITION stood at 15.6%. As to `COCCCN1CC2(CCN(Cc3cc(C(C)C)no3)CC2)CC1=O`, the INHIBITION is listed as 41.2%. As to `CN(Cc1cc[nH]n1)C(=O)c1ccc2c(c1)nc(N1CC[C@H](O)C1)n2C`, the INHIBITION is on record as 22.6%. In the case of `Cc1nc(CCN2CCC(Oc3ccccc3F)CC2)cs1`, the INHIBITION is given as 42.5%.

`O=c1n(CCSCCOc2ccc(Br)cc2)nc2ccccn12`: the INHIBITION was 2.49%. For `Cc1nn(C)c(N2CCOCC2)c1CNCc1ccc2c(c1)OCO2` the value was 7.67%. In the case of `Cn1ccnc1C1CCCN(C(=O)c2ccc3nccnc3c2)C1` (stereo not drawn), the INHIBITION amounted to 6.11%. Turning to `CC(C)NC(=O)CN1CCC(c2cccc(F)c2)C1` (stereo not drawn), the INHIBITION was 45.65%. For `CC(c1ccc(Br)cc1)N1CCCN(C(N)=O)CC1` (stereo not drawn) the value was 12.3%; for `Cc1nn2cc(CCNC(=O)c3cc(C(C)C)nn3C)nc2s1`, 82.7%. For `O=C(c1cnc(C2CC2)nc1O)N1CCN(Cc2ccccc2F)CC1` the value was -0.554%. Take `CCc1nc(CN2CCCC(Nc3ncnc4ccsc34)C2)no1` (stereo not drawn): the INHIBITION is listed as 88.5%.

`CO[C@H]1CN(Cc2ccccc2F)C[C@@]12CCCO2`: the INHIBITION was 5.56%.

Turning to `COCCN(CCOC)c1nc2c(s1)c(C)nn2C`, the INHIBITION turned out to be 65.6%. With `Cc1occc1C(=O)N1CCC2(CCCN(Cc3nccs3)C2)C1` (stereo not drawn), the INHIBITION is reported as -58.3%. For the compound `CCCn1cc(CN2CCOCC2c2[nH]ncc2C)cn1` (stereo not drawn), the INHIBITION is on record as 6.2%. Consider `CCCN(Cc1nnnn1C1CC1)CC1COc2ccccc2O1` (stereo not drawn), for which the INHIBITION is -16.6%.

For `N#Cc1ccc(F)c(CNC(=O)NCCC(=O)NC2CCCC2)c1`, the INHIBITION was 22.5%. For `O=C(Cc1ccncc1)N1C[C@H]2CC[C@@H](C1)N(Cc1ccccc1)C2=O` the value was 63.7%; for `CN(C)CCO[C@@H]1CC[C@H]2[C@H]1OCCN2C(=O)c1ccccc1F`, 35.2%.

On to `Cc1nnc([C@]23COC[C@H]2CN(Cc2nccs2)C3)o1`, for which the INHIBITION was determined as 9.79%. In the case of `Cc1c(CS(C)(=O)=O)cccc1NCCCC1CCCC1`, the INHIBITION amounted to 74.8%. Regarding `C1CC(NCc2nnc(C3CC3)o2)CN(Cc2noc(C3CC3)n2)C1` (stereo not drawn), the INHIBITION is -19.9%. Consider `CC(C)c1cc(NC(=O)CN2CCCC2Cn2cccn2)on1` (stereo not drawn), for which the INHIBITION was found to be 19.5%. Consider `CCNc1cc2c(nn1)CCN(C(=O)C1Cc3ccccc3O1)C2` (stereo not drawn), for which the INHIBITION is given as 18.6%. For the compound `Cn1ncc2c1NC(=O)CC2c1cc2c(cc1Cl)OCO2` (stereo not drawn), the INHIBITION was found to be 61.2%. For `CCN1CCN(C(=O)NCc2cccc(-c3cnn(C)c3)c2)CC1` the value was 50.1%.

Source of the values: ChEMBL document CHEMBL4513216, “Probing the Open Global Health Chemical Diversity Library for Multistage-Active Starting Points for Next-Generation Antimalarials” (ACS Infect Dis, 2020).
